# This is a sample that favours compounds with a hit; in the whole collection about 17% have one here.
# DT40 TDP1 CPT: qHTS for Inhibitors of human tyrosyl-DNA phosphodiesterase 1 (TDP1): qHTS in cells in presence of CPT; chicken DT40 Tdp1-/-;hTDP1 cells + 20 nM CPT, ATP luminescence, 48 h; Potency, µM (highest dose often 46.2 µM), without a hit: at the top dose activity change, negative = growth inhibition, hits mostly inhibitors; hit rate 12% among 420,000; AID 686979, 2013; also: % is scaled to controls: 0 for no effect and ±100 for the full control effect; nearly all actives have a fitted effect of over 55% in size
#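 Chicken DT40 Tdp1-/- cells stably complemented with human TDP1 were seeded at 400 cells/well in medium containing 20 nM camptothecin, exposed to pin-transferred compounds, and grown at 37 °C for at least 48 hr. Viability was read as ATP luminescence.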
# TDP1 cell noCPT: qHTS for Inhibitors of human tyrosyl-DNA phosphodiesterase 1 (TDP1): qHTS in cells in absence of CPT. DT40 Tdp1-/- hTDP1 cells, no CPT, ATP luminescence, 48 h. Potency, µM (top dose mostly 46.2 µM), for inactives: at the highest dose activity change, negative = growth inhibition, hits mostly inhibitors. hit rate 15% among 420,000. AID 686978, 2013; also: % is scaled to controls: 0 for no effect and ±100 for the full control effect; nearly all actives have a fitted effect of over 55% in size
#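 DT40 Tdp1-/-;hTDP1 cells, no CPT (DMSO vehicle only), 400 cells/well; compounds pin-transferred; ≥48 hr, 37 °C; CellTiter-Glo 30 min RT dark, luminescence read.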
# TDP1 block: qHTS Assay for Inhibitors of Tyrosyl-DNA Phosphodiesterase (TDP1); Tyrosyl-DNA phosphodiesterase 1 (Homo sapiens), Q9NUW8; recombinant TDP1, AlphaScreen DNA substrate cleavage; Potency, µM (doses to about 130 µM), inactives show at the highest dose activity change, negative = inhibition, hits mostly inhibitors; hit rate 0.28% among 350,000; also: % is scaled to controls: 0 for no effect and ±100 for the full control effect; nearly all actives have a fitted effect of over 40% in size
#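 Compounds were preincubated with Tdp1 (1 nM final) for 15 min at room temperature before substrate (15 nM final) started a 5 min reaction; beads (10 ug/ml final) were then added for 10 min before AlphaScreen detection.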
# ClpP mod: qHTS Assay for Activators of ClpP. ATP-dependent Clp protease proteolytic subunit (Bacillus subtilis (strain 168)), P80244. purified B. subtilis ClpP, FRET peptide cleavage, 20 min. Potency, µM (highest dose often 57.5 µM), without a hit: top-dose activity change, negative = active. hit rate 1.9% among 340,000. AID 651965, 2013; active = well fitted falling curve with a large enough effect; inconclusive = small, poorly fitted or top-dose-only effect; inactive = no such curve, though single readings can be large or run the other way; also: the source files actives as falling curves though it sought activators and does not explain the sign; nearly all actives have a fitted effect of over 65% in size
#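 ClpP 10 microg/mL final, pH 8 Tris/KCl buffer with BSA, glycerol, Tween-20; compound pinned in; FRET-FV substrate; RT 20 min; Ex320/Em430; ΔFRET vs ADEP 5.8 microM, DMSO, no enzyme.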
# * hit, by the source's call; ? = inconclusive; nt = no result given; [ ] = dose if it differs, or a comment. Unless noted, calls follow the shape of the dose curve; as a rule, active = well fitted curve in the direction sought with a large enough effect; inconclusive = small, poorly fitted or top-dose-only effect, or another doubt; inactive = no such curve, though single readings can be large; an effect the other way counts as inactive or inconclusive. Potency is read from the fitted curve at half-maximal effect.
SMILES,DT40 TDP1 CPT,TDP1 cell noCPT,TDP1 block,ClpP mod
O=C1NC[C@H](Cc2ccccc2)N(C[C@@H]2CCCN2C[C@H](Cc2ccccc2)N2C[C@H](Cc3ccccc3)N(CC3CCCCC3)C(=O)C2=O)C1=O,16µM*,23µM*,nt,1%
COc1cccc(CNC(=O)c2ccc3c(c2)c(C)c(C)n3Cc2ccccc2)c1OC,21µM*,23µM*,11%,?
CCCCc1ccc(-n2nc3cc(C)c(NC(=O)c4ccc(C#N)cc4F)cc3n2)cc1,-10%,-24%,6%,-3%
COc1ccccc1CN1C[C@@H]2C[C@@H](c3[nH]c4c(C)cccc4c3C)N3CCC[C@@]23C1=O,-28%,-73%,3%,-6%
Oc1cccc(CN2CCN(c3ncc(Cc4ccccc4)cn3)CC2)c1,?,?,nt,-8%
O=C(Nc1nccs1)C(Br)C(Br)c1ccccc1 (centres undefined),10µM*,21µM*,nt,nt
[N-]=[N+]=NC[C@H](Cc1ccccc1)N1CC[C@@H](OCc2ccccc2)CCC1=O,?,?,nt,-4%
NC(=S)Nc1ccc(Cl)c(Cl)c1,12µM*,9.2µM*,4%,1%
CCC(=O)N(Cc1cc2c(C)cc(C)cc2[nH]c1=O)C1CCCCC1,?,?,-2%,?
COc1cc(NS(=O)(=O)c2ccc(OC)c(C)c2C)c(OC)cc1Cl,4.6µM*,3.3µM*,-8%,0%
CC[n+]1c(-c2ccc(C)cc2)csc1Nc1c(C)n(C)n(-c2ccccc2)c1=O,15µM*,12µM*,8%,0%
COC(=O)c1ccc([N+](=O)[O-])cc1N1C(=O)C2C3CCC(C3)C2C1=O (centres undefined),-25%,-19%,4%,1%
CCN(CC)S(=O)(=O)c1ccc2c(c1)N(CC(=O)NCCCN1CCN(c3ccccc3F)CC1)C(=O)CO2,23µM*,?,1%,1%
O=C(CCC(=O)N1CCN(c2cccc(Cl)c2)CC1)N1CCN(c2ccccc2)CC1,18µM*,8.2µM*,5%,1%
COc1ccccc1CNS(=O)(=O)c1ccc(-n2cccn2)cc1,26µM*,?,3%,1%
CCOC(=O)C1=C[C@@H](C2CCCCC2)N(S(=O)(=O)c2ccc([N+](=O)[O-])cc2)[C@H]1c1ccccc1,21µM*,?,nt,2%
CSc1nc2nc3c(cc2c(=O)n1-c1ccccc1C)CCCC3,7.3µM*,7.3µM*,3%,nt
Cc1nn(-c2ccc(N3CCOCC3)nn2)c(C)c1CCC(=O)NCc1ccccc1,3%,19%,1%,-1%
O=[N+]([O-])c1ccc(O)c(/C=N/Nc2nc3ccccc3[nH]2)c1,4.1µM*,2.1µM*,10%,-1%
Cc1c(C(=O)N2CC3CCC2C3)sc2ncnc(NCCc3c[nH]c4ccccc34)c12 (centres undefined),?,23µM*,nt,nt
O=C(NCc1ccco1)c1cc2nc(-c3ccc4c(c3)OCO4)cc(C(F)(F)F)n2n1,?,18µM*,6%,?
COc1ccc(C(CC(=O)O)NC(=O)COc2cc(C)ccc2C)cc1OC (centres undefined),0%,-5%,0%,nt
CC(=O)C1=CCC(c2ccc(C)o2)N(S(=O)(=O)c2ccc(C)cc2)C1 (centres undefined),16µM*,18µM*,nt,1%
c1ccc2c(c1)OCc1cn[nH]c1-2,-5%,-24%,nt,-2%
COc1ccccc1CNc1nc(NCc2ccc(C(C)C)cc2)c2sccc2n1,9.2µM*,2.9µM*,nt,?
COc1cc(NC(=O)C2CCN(S(=O)(=O)c3c(C)noc3/C=C/c3c(C)cc(C)cc3C)CC2)cc(OC)c1,13µM*,-96%,4%,-4%
COc1ccccc1-c1ccc2c(c1)C(C)(Cc1cc(Cl)ccc1C(F)(F)F)C(=O)N2 (centres undefined),?,?,nt,-13%
Cc1ccc(Nc2nc(N)c([N+](=O)[O-])c(NCc3ccco3)n2)cc1C,26µM*,?,9%,2%

# High-throughput results deposited in PubChem BioAssay by National Center for Advancing Translational Sciences (NCATS).
